Measurements as given in PubChem BioAssay AID504834 (National Center for Advancing Translational Sciences (NCATS), 2011).
The campaign covered roughly 320,000 compounds. About 22,000 (6.9%) were called active. A call without a number means that no potency is given here. Not shown: some 27% with an inconclusive outcome. The sample holds actives, similar compounds and a random draw of the others, so the mix is not that of the screen. Calls follow the shape of the dose curve; as a rule, active = well fitted inhibition curve with a large enough effect; inconclusive = small, poorly fitted or top-dose-only effect, or another doubt; inactive = no such curve, though single readings can be large or run the other way.

experiment: Primary qHTS for delayed death inhibitors of the malarial parasite plastid, 96 hour incubation; conditions: P. falciparum luciferase reporter growth; series mostly up to 28.7 µM
Method in brief: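 P. falciparum expressing integrated firefly luciferase grown in erythrocytes (2% hematocrit, 0.05% parasitemia final) with compounds for 96 hours at 37 C, 5% CO2. Growth inhibition read as loss of luminescence after adding luciferase detection reagent.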
Potency is read from the fitted curve at half-maximal effect.

**Q.** For `Cc1ccc(CNC(=O)CSc2nnc3c(n2)[nH]c2ccc(F)cc23)cc1`, which Potency is on record?
**A.** Its Potency is “inactive”.

**Q.** With `COc1ccc(C2=NN(C(=O)CSc3nnnn3C)C(c3ccco3)C2)cc1` (stereo unspecified) as the compound, how does the Potency read?
**A.** The Potency was “inactive”.

**Q.** Which Potency does the source give for `O=C(O)CCC(=O)N(Cc1ccccc1)Cc1ccccc1` here?
**A.** The Potency was “inactive”.

**Q.** For `Cn1c(N2CCOCC2)c(C=O)c2ccccc21`, which Potency is on record?
**A.** The Potency was “inactive”.

**Q.** For `Cc1cc(C(=O)N/N=C\C(Br)=C\c2ccccc2)c(C)o1`, which Potency is on record?
**A.** The Potency was “inactive”.

**Q.** With `O=[N+]([O-])c1cc(S(=O)(=O)CCCN2CCOCC2)ccc1F` as the compound, how does the Potency read?
**A.** The Potency was 10.4 µM (active).

**Q.** Which Potency does the source give for `COc1ccccc1NC(=O)CSc1nnc(C)n1CC1CCCO1` (stereo unspecified) here?
**A.** The Potency was “inactive”.

**Q.** Which Potency does the source give for `COc1cccc(Nc2nnc(SCC(=O)N3CC(=O)Nc4ccccc43)s2)c1` here?
**A.** The Potency was 4.65 µM (active).

**Q.** With `NC(=O)C1CCN(c2nc(-c3cccc(F)c3)cs2)CC1` as the compound, how does the Potency read?
**A.** Its Potency is “inactive”.

**Q.** With `CCC(C)n1c(-c2cc(OC)c(OC)c(OC)c2)nc2nc3ccccc3nc21` (stereo unspecified) as the compound, how does the Potency read?
**A.** The Potency was 5.86 µM (active).

**Q.** Which Potency does the source give for `COc1ccccc1CCNC(=O)C1CCN(C(=O)/C=C/c2ccccc2)CC1` here?
**A.** The Potency was “inactive”.

**Q.** Which Potency does the source give for `COc1ccccc1N=C1SC(C)CN1C(=O)C1CCC1` (stereo unspecified) here?
**A.** Its Potency is 10.4 µM (active).

**Q.** With `O=C(Cc1c(F)cccc1Cl)N1CCN(C(=O)c2ccco2)CC1` as the compound, how does the Potency read?
**A.** The Potency was “inactive”.

**Q.** Which Potency does the source give for `O=C(COc1ccccc1O)NC1CCCC1` here?
**A.** The Potency was “inactive”.

**Q.** With `COc1ccc(C23NCCN2C(=O)c2ccccc23)cc1` (stereo unspecified) as the compound, how does the Potency read?
**A.** The Potency was “inactive”.

**Q.** With `CCC(C)NC(=O)CSC1=Nc2ccccc2C2=NC(CCC(=O)NCc3ccco3)C(=O)N12` (stereo unspecified) as the compound, how does the Potency read?
**A.** Its Potency is “inactive”.

**Q.** For `CN1CCN(C(=O)C2=C[C@H](c3ccc4c(c3)OCO4)C[C@H](OCc3ccc(CO)cc3)O2)CC1`, which Potency is on record?
**A.** The Potency was “inactive”.

**Q.** Which Potency does the source give for `COc1cccc(/C=N/Nc2ncc(C(F)(F)F)cc2Cl)c1O` here?
**A.** Its Potency is “inactive”.

**Q.** Which Potency does the source give for `CC(C)C(=O)Nc1oc(-c2ccccc2)cc1C#N` here?
**A.** Its Potency is 2.08 µM (active).

**Q.** For `COc1cc2cc(C(=O)N/N=C/c3cccc(OC)c3OC)[nH]c2cc1OC`, which Potency is on record?
**A.** The Potency was “inactive”.

**Q.** For `Cc1ccc2nc(COc3ccc(N(C)S(=O)(=O)c4ccccc4)cc3)cc(=O)n2c1`, which Potency is on record?
**A.** The Potency was 10.4 µM (active).

**Q.** With `CCOC(=O)c1c(NC(=S)Nc2ccccc2)sc2c1CCN(C)C2` as the compound, how does the Potency read?
**A.** The Potency was “inactive”.

**Q.** Which Potency does the source give for `O=C(COC(=O)c1cccc(Cl)c1)NC1CCCCCCC1` here?
**A.** Its Potency is “inactive”.

**Q.** For `COc1ccc(-c2ocnc2C(=O)Nc2ccc3c(c2)CCC3)cc1`, which Potency is on record?
**A.** Its Potency is “inactive”.

**Q.** Which Potency does the source give for `Cc1ccc(S(=O)(=O)N2CC(O)C[C@H]2C(=O)OCC(=O)Nc2ccc(N3CCOCC3)cc2)cc1C` (stereo partly specified) here?
**A.** The Potency was “inactive”.

**Q.** For `C[C@@H](NC(=O)c1nc[nH]c1C(=O)N1CCN(C(=O)OC(C)(C)C)CC1)c1ccccc1`, which Potency is on record?
**A.** Its Potency is “inactive”.

**Q.** For `CC(CCc1ccc(O)cc1)NCc1ccc(Cl)cc1Cl` (stereo unspecified), which Potency is on record?
**A.** Its Potency is “inactive”.

**Q.** Which Potency does the source give for `COC(=O)C1=CN(c2ccc(F)c(F)c2)C=C(C(=O)OC)C1c1ccc([N+](=O)[O-])cc1` here?
**A.** Its Potency is “inactive”.

**Q.** Which Potency does the source give for `CCc1ccc(CN(C)C(=O)CCc2nnc(-c3ccc(-c4ccccc4)cc3)o2)nc1` here?
**A.** The Potency was 11.7 µM (active).

**Q.** Which Potency does the source give for `Cc1cc(SCc2c(F)cccc2Cl)nc(=O)[nH]1` here?
**A.** Its Potency is 11.7 µM (active).

**Q.** Which Potency does the source give for `O=C(C1CC1)N1N=C(c2ccc(Br)cc2)CC1(O)C(F)(F)F` (stereo unspecified) here?
**A.** Its Potency is “inactive”.

**Q.** For `CC(C(=O)NC1CCS(=O)(=O)C1)N1C(=O)/C(=C/c2ccc(Cl)cc2)SC1=S` (stereo unspecified), which Potency is on record?
**A.** Its Potency is “inactive”.

**Q.** Which Potency does the source give for `COc1ccccc1C(=O)Nn1cnnc1` here?
**A.** Its Potency is “inactive”.

**Q.** With `COc1ccc(C(O)(C2CCCCC2)C(CN2CCCC2)c2ccccc2)cc1` (stereo unspecified) as the compound, how does the Potency read?
**A.** Its Potency is “inactive”.

**Q.** For `Cc1sc(NC(=O)c2ccc3ncsc3c2)c(C(N)=O)c1C`, which Potency is on record?
**A.** The Potency was “inactive”.

**Q.** For `O=C(CSc1nnnn1-c1ccccc1)NCc1ccco1`, which Potency is on record?
**A.** The Potency was “inactive”.

**Q.** Which Potency does the source give for `Cc1ccc(NC(=O)CCN2CCc3ccccc3C2)cc1` here?
**A.** Its Potency is “inactive”.

**Q.** Which Potency does the source give for `Cc1ccn2c(c1)nc(=O)c1cc(S(=O)(=O)N3CCC(C)CC3)ccc12` here?
**A.** The Potency was “inactive”.

**Q.** Which Potency does the source give for `CC1=C(C(=O)OC(C)(C)C)C(c2ccc(Br)cc2)NC(=O)N1CCCC(=O)O` (stereo unspecified) here?
**A.** The Potency was “inactive”.

**Q.** For `COC(=O)C1CCN(C(=O)NC2CC(=O)N(c3ccc4c(c3)OCCO4)C2)CC1` (stereo unspecified), which Potency is on record?
**A.** The Potency was “inactive”.

**Q.** With `CC(=O)N1CCc2c(sc(NC(=O)CCS(=O)(=O)c3ccc(C)cc3)c2C(N)=O)C1` as the compound, how does the Potency read?
**A.** Its Potency is “inactive”.

**Q.** With `COc1cc(OC)c(C(=O)NCc2ccc3c(c2)OCO3)cc1OC` as the compound, how does the Potency read?
**A.** Its Potency is 13.1 µM (active).

**Q.** For `Cc1cc(=O)n2nc(N3CCC(C(=O)Nc4c(F)c(F)c(F)c(F)c4F)CC3)sc2n1`, which Potency is on record?
**A.** The Potency was 4.15 µM (active).

**Q.** For `CC(C)Oc1ccc(/C=N/NC(=O)c2nnn(-c3nonc3N)c2CN(C)C2CCCCC2)cc1`, which Potency is on record?
**A.** The Potency was “inactive”.

**Q.** For `Cc1cc(C)c2nc(N(CCN(C)C)C(=O)/C=C/c3cccs3)sc2c1`, which Potency is on record?
**A.** The Potency was 6.57 µM (active).

**Q.** Which Potency does the source give for `CC(C)(c1ccccc1)c1ccc(OCCN)cc1` here?
**A.** The Potency was “inactive”.

**Q.** Which Potency does the source give for `Cn1c(=O)c2c(nc(N3CCCCCC3)n2CC(O)COc2ccc(Cl)cc2)n(C)c1=O` (stereo unspecified) here?
**A.** Its Potency is “inactive”.

**Q.** Which Potency does the source give for `Cc1cccc(OCC(=O)NC(=S)Nc2ccccc2N2CCOCC2)c1` here?
**A.** Its Potency is “inactive”.

**Q.** Which Potency does the source give for `O=C(Nc1ccc(S(=O)(=O)N2CCCC2)cc1Cl)C1=COCCO1` here?
**A.** Its Potency is “inactive”.

**Q.** With `CN(C)C(CNC(=O)c1cccc(S(=O)(=O)Nc2ccc(Br)cc2)c1)c1ccco1` (stereo unspecified) as the compound, how does the Potency read?
**A.** The Potency was “inactive”.

**Q.** Which Potency does the source give for `COc1cccc(/C=C/C(=O)OCC(=O)N2CCCc3ccccc32)c1` here?
**A.** The Potency was “inactive”.
